PubChem BioAssay AID720533 (National Center for Advancing Translational Sciences (NCATS), 2013)
Among all 18,000 compounds or so, about 750 (4.2%) were called active. Inconclusive results (about 13%) are left out. Shown is part of a subset that was picked to be rich in actives. Values without a mark were called inactive. Calls come from the whole dose curve; tested in HEK293 cells.

Test: qHTS for Inhibitors of binding or entry into cells for Lassa Virus
Conditions: Lassa virus pseudotyped entry inhibition, cell-based qHTS; series mostly up to 49.2 µM; activity change, negative = inhibition: at the top concentration
% is set by controls: 0 for no effect and ±100 for the full control effect; potency is the fitted concentration of half-maximal effect.

Compound	activity change, negative = inhibition	Potency
CC(C)c1cnc(NC(=O)Cc2ccccc2)s1	19.7%	–
N#Cc1c(Cl)c(Cl)c(Cl)c(C#N)c1Cl	–	2.24 µM (active)
C#CCN([C@@H](C)C(=O)OCC)S(=O)(=O)c1ccc(Br)cc1F	21.8%	–
Oc1ccc(Cl)c2c1CCC2	-0.737%	–
O=c1cc(CN2CCCCCCC2)c2c(ccc3ccccc32)o1	-12.8%	–
O=C1C2=C(C(=O)c3ccccc31)[C@H]1O[C@](CCCCN3C(=O)c4ccccc4C3=O)(Cc3c1ccc1ccccc31)O2	10.1% [at 8.59 µM]	–
CCOC(=O)CN1C(=O)NC(CCc2ccccc2)C(C(C)=O)=C1C (stereo unspecified)	-20.9% [at 8.59 µM]	–
CCCC[C@]12Cc3cc(C#N)ccc3[C@H](O1)c1c(cc(-c3ccccc3)oc1=O)O2	20.3% [at 8.59 µM]	–
CC(C)[C@@H](CC(=O)N[C@@H]1CCNC[C@H]1C(=O)N[C@H](CC(=O)N[C@@H](CCC(=O)O)CC(=O)O)Cc1ccccc1)NC(=O)C[C@H](CO)NC(=O)[C@@H]1CNCC[C@H]1N	inactive	–
CC(=O)OC[C@H]1O[C@H](C#CCCCc2ccccc2)C=C[C@H]1OC(C)=O	-26.7% [at 8.59 µM]	–
CCCCCCN1C[C@@H](O)[C@H](n2cc(-c3ccc(F)cc3)nn2)C[C@H]1c1ccccc1	-27.3%	–
CCn1ccnc1C[C@@H]1COc2ccccc2O1	19.4%	–
CCCC1C(=O)N2C(N(C)C)=Nc3ccc(C)cc3N2C1=O (stereo unspecified)	-4.84% [at 17.8 µM]	–
CCCCN1CC(COCc2ccccc2)OCCS1(=O)=O (stereo unspecified)	14.1%	–
COC(=O)c1c(OCc2ccc(F)cc2)cc(=O)n2c1CCN(Cc1ccc3cccnc3c1)CC2	-12.1%	–
Cc1csc(-c2nc3ccccc3n2C)n1	29.1%	–
COc1c(O)c2c(=O)cc(OC)c3c4c(OC)cc(=O)c5c(O)c(OC)c6c(c(c1C[C@@](C)(O)[C@H]6C(C)=O)c23)c54	–	35.5 µM (active)
C[C@@H]1CC[C@H]2C(=O)N(Cc3ccc(Cl)cc3)C[C@@H](O)CN2[C@@H]1c1cccc(Br)c1	6.98% [at 8.59 µM]	–
O=C(O)CCC(=O)O	-0.191%	–
COc1ccccc1-c1nc(NCCNC(C)=O)c2ccccc2n1	0.865%	–
CC[C@@]12C=C(/C=C/c3ccccc3)[C@](CC)(C1)[C@H](c1ccccc1)CC2=O	4.3%	–

Compound	activity change, negative = inhibition	Potency
O=C(Nc1cccc(C(F)(F)F)c1)c1cc(Br)cc(Br)c1O	–	3.98 µM (active)
COc1c(O)cc2oc(-c3ccc(O)c(O)c3)cc(=O)c2c1O	-13.1%	–
C/C(Nc1ccc2oc(=O)ccc2c1)=C1/C(=O)CC2[C@@H]1C2(C)C (stereo partly specified)	-4.73%	–
CC(C)C[C@@H](CC(=O)N[C@@H](CCC(=O)O)CC(=O)O)NC(=O)[C@@H]1CCCC[C@H]1NC(=O)C[C@@H](NC(=O)C[C@H](CO)NC(=O)[C@@H]1CCCC[C@H]1N)C(C)C	inactive	–
Cc1nc2cc(NC(=O)[C@@H]3C[C@@H](Sc4ccccn4)CN3Cc3ccccc3C)ccc2s1	-6.47%	–
Nc1nc2[nH]c(=O)c(=O)[nH]c2c(=O)[nH]1	5.82%	–
CCCCCCCCCCCC(=O)O[C@H](CC(=O)O)C[N+](C)(C)C	-5.17%	–
COc1ccc(Nc2ncnc3ccc(OC)cc23)cc1	4.87%	–
COC1CC(OC2CC[C@@]3(C=O)C4CC[C@]5(C)C(C6=CC(=O)OC6)CC[C@@]5(O)C4CC[C@]3(O)C2)OC(C)C1O (stereo partly specified)	–	0.282 µM (active)
C=CCN1C(=O)[C@]2(OCCC=C[C@H]2C)c2ccccc21	-16.5% [at 8.59 µM]	–
COC(=O)C12C[C@@H](C)C3C(C)C(c4ccccc4C31)N2C(=O)C(F)(F)F (stereo partly specified)	4.36% [at 8.59 µM]	–
COc1ccccc1-c1ccnc(-n2ncc(C(=O)NCCCN3CCOCC3)c2C)n1	3.84%	–
CC(C)[C@@H](OCc1ccccc1)[C@H](C)C=NOC[C@@H](C)[C@H](OCc1ccccc1)C(C)C	8.86% [at 8.59 µM]	–
Cc1c(O)cc(O)c2c(=O)c(-c3ccc(O)cc3)coc12	9.52%	–
CCOC(=O)C1=C(C(=O)OCC)C(C(=O)OCC)N(S(=O)(=O)C(F)(F)F)c2ccccc21 (stereo unspecified)	-6.28%	–
O=C1OCCN1C(=O)[C@H]1[C@H](c2ccc(F)cc2)C(c2ccccc2)=NN1c1ccc(Br)cc1	-12.8%	–
Nc1nc(/C(=C/CC(=O)O)C(=O)N[C@@H]2C(=O)N3C(C(=O)O)=CCS[C@H]23)cs1	-7.09%	–
Cc1ccc(-c2ccnc(-n3ncc(C(=O)N(C)Cc4cccc5ncccc45)c3C3CC3)n2)o1	-21.1%	–
COc1ccccc1-c1ccnc(-n2ncc(C(=O)NCCc3ccncc3)c2C)n1	-18.3%	–
COC1=C[C@H](C(=O)NCc2ccccc2)[C@@]2(C)Cc3ccccc3[C@@H]2CC1=O	-4.25% [at 8.59 µM]	–
CCc1noc(C)c1C(=O)NCCN1Cc2cc(OC)ccc2OC(CC)C1 (stereo unspecified)	-8.14%	–

Compound	activity change, negative = inhibition	Potency
COc1ccc(-n2c(CNC(=O)c3cc(C(F)(F)F)ccc3Cl)nnc2SC)cc1	0.159%	–
COc1ccc(NC(=O)C[C@H]2C(=O)N(CCc3ccccc3)C[C@@H]2C)cc1	-3.95%	–
Cc1cc2oc(=O)cc(-c3ccccc3)c2c(C)c1/C=C/c1ccc(F)cc1	-26.5%	–
Cc1ccc(/C(=C/CN2CCCC2)c2ccccn2)cc1	inactive	–
COc1ccccc1N1CCN(CCN2C(=O)c3ccccc3C(C)(C)C2=O)CC1	inactive	–
Cc1cccc(CNC(=O)c2cnn(-c3nccc(-c4ccccc4F)n3)c2C2CC2)n1	-0.396%	–
Cc1ccc(-c2ccc(CN3C(C(C)C)C(=O)N(Cc4cn(CCC5OCCCO5)nn4)CCS3(=O)=O)cc2)cc1 (stereo unspecified)	-14.3%	–
O=Cc1c(Cl)cccc1Cl	-7.53%	–
C=CCOC(=O)N[C@@H](CC(C)C)C(C(=O)OC)=C(C)NCc1ccccc1	-29.4% [at 8.59 µM]	–
COc1ccc([C@@H](NC(=O)C(F)(F)F)C2CCCC=C2c2ccccc2)cc1OC (stereo partly specified)	-11.1% [at 8.59 µM]	–
COC(=O)c1ccccc1-c1cc(C)cc2c1OC(CNC(=O)C1CCOC1)C2 (stereo unspecified)	-27.8%	–
O=C(/C=C/c1ccccc1)c1ccccc1O	4.23%	–
c1ccc(CN2CCN(Cc3ccc4c(c3)CN(Cc3c[nH]c5ccccc35)CCO4)CC2)nc1	-8.46%	–
CN1CCCCCC1C(=O)NCCN1Cc2ccccc2OC(c2ccsc2)C1 (stereo unspecified)	4.6%	–
CCc1cc2c(nc1CC)CCN(CCC(C)=NOC[C@@H](O)COCc1ccco1)C2	3.34% [at 8.59 µM]	–
C=CCOC(=O)C(=C)C	-1%	–
O=S(O)CNc1ccc(S(=O)(=O)c2ccc(NCS(=O)O)cc2)cc1	1.37%	–
CC(C)C[C@@H](CC(=O)N[C@@H](CCC(=O)O)CC(=O)O)NC(=O)[C@@H]1CCCC[C@H]1NC(=O)C[C@@H](NC(=O)C[C@H](Cc1c[nH]c2ccccc12)NC(=O)[C@@H]1CCCC[C@H]1N)C(C)C	-0.613%	–
CCC1CN(CCNC(=O)c2ccsc2)Cc2cc(OC)ccc2O1 (stereo unspecified)	-13.6%	–
C=O	7.43%	–
C[C@@H]1O[C@@H](OC[C@H]2O[C@@H](Oc3cc(O)c4c(c3)O[C@H](c3ccc(O)c(O)c3)CC4=O)[C@H](O)[C@@H](O)[C@@H]2O)[C@H](O)[C@H](O)[C@H]1O	-8.36%	–

Compound	activity change, negative = inhibition	Potency
CC(=O)c1c(O)c(C)c(O)c(Cc2c(O)c3c(c(C(=O)/C=C\c4ccccc4)c2O)OC(C)(C)C=C3)c1O	–	15.8 µM (active)
CCOC(=O)[C@H](CCc1ccccc1)N[C@@H](C)C(=O)N1CC2(C[C@H]1C(=O)O)SCCS2	-3.33%	–
COc1cc(C(=O)N2CCOCC2)cc(OC)c1OC	inactive	–
CC1=C(/C=C/C(C)=C/C=C/C(C)=C/C=C/C=C(C)/C=C/C=C(C)/C=C/C2=C(C)CCCC2(C)C)C(C)(C)CCC1	9.81%	–
CC(=O)c1c(O)c(C)c(O)c(Cc2c(O)c3c(c(C(=O)/C=C/c4ccccc4)c2O)OC(C)(C)C=C3)c1O	inactive	–
COCOc1cc(OC)ccc1C(=O)/C=C/c1ccc([N+](=O)[O-])cc1	-5.23%	–
CCN1CCN(C(=O)N[C@@H](C(=O)N[C@@H]2C(=O)N3C(C(=O)O)=C(CSc4nnnn4C)CS[C@H]23)c2ccc(O)cc2)C(=O)C1=O	-8.09%	–
Cc1cccc(CNc2ccnc(-c3cccnc3)n2)c1	-0.505%	–
CNc1ncnc2ccc(-c3cccc(NS(C)(=O)=O)c3)cc12	-5.28%	–
CO[C@H]1[C@@H](O)[C@H](N)[C@@H](O[C@H]2O[C@H]([C@H](C)N)CC[C@H]2N)[C@H](O)[C@@H]1N(C)C(=O)CN	-19.4%	–
COc1cccc(CN2CCC3(CC2)c2ccccc2[C@@H](NC(=O)c2ccccc2OC)[C@@H]3O)c1	-19.8%	–
O=c1cc(-c2ccc(O)cc2)oc2c([C@@H]3O[C@H](CO)[C@@H](O)[C@H](O)[C@H]3O)c(O)cc(O)c12	-0.528%	–
NC(=O)C(=O)N/N=C/c1ccc([N+](=O)[O-])o1	-13%	–
CC(=O)Oc1ccccc1C(=O)Nc1ncc([N+](=O)[O-])s1	–	7.94 µM (active)
C=CCC(C)(O)c1ccco1 (stereo unspecified)	-0.27%	–
CC(=O)OCC(=O)[C@@]1(O)CCC2C3CCC4=CC(=O)CC[C@@]4(C)[C@]3(F)C(O)C[C@]21C (stereo partly specified)	2.6%	–
COC1=C[C@H](C(=O)NCCNC(C)=O)[C@H](C)[C@@H](c2ccccc2)CC1=O	-0.439% [at 8.59 µM]	–
CC(=O)Oc1c2c(c3c(c1CC=C(C)C)O[C@@]14C(=CC5CC1C(C)(C)OC4(C/C=C(\C)C(=O)O)C5=O)C3=O)OC(C)(CCC=C(C)C)C=C2 (stereo partly specified)	–	6.31 µM (active)
